Screening data from PubChem.
A selection: hits, their analogues and other compounds. The true share with any hit is near 1.4%.
PrP 5UTR inh: suppresses PrP 5' UTR mRNA reporter expression. cell-based PrP 5' UTR mRNA reporter, plate reader. inhibition, % (test concentration not listed). actives 0.35% (n = 340,000). AID 488862; in the data active = inhibition above about 52%; also: 0 = median of the neutral control wells
FadD28 binding: blocks FadD28 binding to the bisubstrate probe | inhibition, % at 12.5 µM | fluorescence polarization | actives 0.22% (n = 360,000); in the data active = inhibition above about 8.5%, passing the limit was not always enough
PrPC surface inh: reduces human prion protein on the cell surface; AID 720596; inhibition, % at 13.8 µM; actives 0.43% (n = 370,000); cell surface PrPC, TR-FRET read-out; P04156; in the data active = inhibition above about 24%; also: 0% = median of the test wells and 100% = reference compound wells
Vc quorum ag: induces V. cholerae light production without autoinducers; AID 588436; actives 0.16% (n = 350,000); activation, % at 18.7 µM; V. cholerae BH1578 lux reporter, luminescence, 6 h; in the data active = activation mostly above about 9.7%, no sharp cut-off
SSB-PriA inh: K. pneumoniae PriA-SSBct interaction inhibition; AID 1272365; AlphaScreen SSBct-PriA binding, biotinylated peptide; actives 0.6% (n = 430,000); inhibition, % at 33 µM; in the data active = inhibition mostly above about 37%, no sharp cut-off; inactive = mostly below about 20%;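 also: plate controls were negative control peptide for no effect and reference peptide for full effect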
Active calls of the source: *; i = inactive; ? = inconclusive; . = no result shown; + = active, no number; ! = repeats disagree.

SMILES	PrP 5UTR inh	FadD28 binding	PrPC surface inh	Vc quorum ag	SSB-PriA inh
O=C(Nc1nc(-c2ccccn2)cs1)c1ccc(N2CCOCC2)c([N+](=O)[O-])c1	.	.	.	.	91.5*
Cc1ccccc1NC(=O)C1CC(=O)N(c2ccc3c4c(cccc24)CC3)C1 (stereo unspecified)	7.0	-1.9	-3.9	25.0*	1.1
O=C(Nc1nnc(-c2ccccc2Cl)o1)C1CC(=O)N(c2ccccc2)C1 (stereo unspecified)	.	.	.	.	46.0*
O=C(NCc1cc(-c2ccco2)on1)c1ccc(Br)o1	.	.	.	.	39.0*
Cc1cccc(CN2C(=O)CCC2c2nc(C3CC3)no2)c1 (stereo unspecified)	.	.	.	.	-1.0
COc1ccc(NC(=O)NS(=O)(=O)c2ccc(C)cc2)c(OC)c1	-24.1	-4.6	-8.2	-0.7	53.5*
CCOC(=O)[C@]12Cc3ccc(C)cc3[C@H]1N(C1CCCCC1)C(=O)c1ccccc12	.	.	33.0*	.	.
COc1ccc(OC)c(NC(=O)CSCC(=O)O)c1	-17.1	-1.3	-0.1	16.7*	-15.7
CCCCN=C1NN=C(c2ccc3c(c2)OCCO3)CS1	-3.8	-2.1	4.0	i	27.4
COC(=O)Nc1nc(CC(=O)Nc2ccc(C(=O)OC)cc2)cs1	.	.	.	.	10.0
Nc1nc2ccc([N+](=O)[O-])c(N)c2s1	0.1	-1.8	-26.1	-1.9	54.8*
COc1cc(OC)c2c(-c3ccccc3)cc(=O)oc2c1C(CCN1CCOCC1)c1ccc(N(C)C)cc1 (stereo unspecified)	-3.4	0.3	-0.3	i	38.9*
Cc1ccc(C(=O)NCCSCc2ccc(Cl)cc2Cl)cc1[N+](=O)[O-]	-26.9	16.9*	4.1	i	7.8
NS(=O)(=O)c1cc2c(cc1Cl)NCNS2(=O)=O	6.5	-0.8	-1.8	23.8*	-6.1
O=C(O)CCN1C(=O)/C(=C/c2ccc(-c3nc4ccccc4s3)o2)SC1=S	-19.5	?	-2.4	-4.7	0.2
Cc1ccccc1OCC(=O)NN=Cc1ccc2c(c1)OCCO2	.	.	.	.	-8.1
CC(=O)Nc1ccc(SCC(=O)c2c(N)n(Cc3ccccc3)c(=O)n(C)c2=O)cc1	-8.7	0.9	0.8	-0.3	2.2
c1ccc(-n2c(SCc3nc(-c4cccs4)no3)nnc2-c2ccco2)cc1	8.4	-0.3	1.4	-7.1	87.3*
Cc1nnc(SCc2nc3scc(-c4ccccc4)c3c(=O)[nH]2)s1	-21.2	-0.9	3.7	2.4	1.7
Cc1c(Cl)ccc2sc(NC(=O)C3CCCN(S(C)(=O)=O)C3)nc12 (stereo unspecified)	.	.	.	.	-13.0
N#CC1=C(N)C(C#N)(C#N)C(c2cccnc2)C2CC(c3ccccc3)CC=C12 (stereo unspecified)	14.0	-4.3	.	25.0*	-12.8
Oc1ccc(C=NNc2ccccn2)c(O)c1	4.9	-0.1	23.0	0.8	94.7*
COCCCn1c(NS(=O)(=O)c2ccc(C)cc2)c(S(=O)(=O)c2ccc(C)cc2)c2nc3ccccc3nc21	.	.	.	.	59.2*
COc1ccc(C(CNC(=O)C(=O)Nc2ccccc2SC)N2CCOCC2)cc1 (stereo unspecified)	.	.	.	.	-9.0
CCN(Cc1ccccc1)S(=O)(=O)c1ccc(C(=O)N(CCCN(C)C)c2nc3c(C)c(C)ccc3s2)cc1	-17.0	-3.4	-13.1	i	39.0*!
SMILES	PrP 5UTR inh	FadD28 binding	PrPC surface inh	Vc quorum ag	SSB-PriA inh
O=C(Nc1cnn(CC2CCOCC2)c1)c1nc2ccccc2s1	.	.	.	.	1.0
Cc1ccc(C)c(-c2nnc(NC(=O)CS(=O)(=O)c3ccc(Cl)cc3)o2)c1	.	.	.	.	-8.0
CCN(CC)c1ccc(SS(=O)(=O)O)cc1	-0.3	-0.5	3.8	-5.6	43.2*
N#Cc1c(NC(=O)CSc2nc3sc4c(c3c(=O)n2-c2ccccc2)CCCC4)sc2c1CCCC2	.	.	.	.	-11.0
COc1ccc(C2C(C(=O)N3CCCCC3)c3ccccc3C(=O)N2C)cc1 (stereo unspecified)	-26.0	-0.5	-2.5	i	-1.2
C/C(Cl)=C\Cn1c(O)c(N=O)c2ccccc21	-9.3	?	-13.3	+	14.9
O=C(N/N=C/c1ccc(O)cc1)c1cc(-c2ccc3c(c2)OCO3)n[nH]1	-4.1	-7.5	24.9*	-3.1	.
Cc1[nH]c2ccccc2c1C=NNc1nc2ccccc2[nH]1	.	.	.	.	41.2*
CCCCCc1cc(=O)oc2c(C(CCN3CCCC(C)C3)c3ccc(N(C)C)cc3)c(OC)cc(OC)c12 (stereo unspecified)	4.8	-3.2	.	0.3	90.1*
Cc1nc(-c2cccc(NC(=O)c3ccco3)c2)cs1	-33.4	-2.6	-3.3	-0.5	-13.2
CCCCc1ccc(C(=O)O)nc1	-45.3	-3.6	6.6	-0.4	87.0*
O=C(O)C(Cc1ccccc1)N1C(=O)/C(=C/C=C/c2ccco2)SC1=S (stereo unspecified)	-25.8	39.3*	-10.5	-0.4	12.0
COc1ccc(Br)cc1C1NC(=O)NC1=O (stereo unspecified)	.	.	.	.	47.0*
CN1CCN(c2nc3ccc(O)cc3s2)CC1	.	.	.	.	28.0
CC(=O)c1cccc(NC(=O)CCSc2ccc(Cl)cc2)c1	.	.	.	.	-24.0
CCCOc1ccc(N)cc1N	-17.7	-7.3	-2.2	i	51.8*
CC(Oc1ccc(Cl)cc1)C(=O)NNCc1ccccc1O (stereo unspecified)	.	.	.	.	15.0
Cc1nc(N)nc(-c2ccccc2O)n1	-7.7	-4.1	1.9	16.7*	-10.8
COc1ccc2c(c1)CCCC2(O)CNC(=O)N1CCN(S(C)(=O)=O)C1=O (stereo unspecified)	.	.	.	.	3.0
Oc1c(Br)c(Br)c(Br)c(Br)c1Br	-4.7	41.5*	.	-0.3	9.9
Cn1nc(-c2ccc(F)cc2)ccc1=O	.	.	.	.	-4.0
C=CCN1C(=O)C(Cc2ccccc2)S/C1=N/N=C\c1ccccc1 (stereo unspecified)	.	.	.	.	56.0*
O=C(Oc1c(CN2CCOCC2)cc(Cl)c2cccnc12)c1cccs1	13.6	-1.7	2.8	i	91.0*!
CCOC(=O)C(=CNCC(=O)O)C(=O)OCC	-10.7	-2.8	3.5	-1.5	-8.5
CCOc1ccc2nc(NC(=O)c3ccc(OC)c(S(=O)(=O)N4CCOCC4)c3)sc2c1	0.7	-1.5	5.3	44.4*	-7.8
SMILES	PrP 5UTR inh	FadD28 binding	PrPC surface inh	Vc quorum ag	SSB-PriA inh
O=S(=O)(NCC(c1ccco1)N1CCc2ccccc21)c1ccccc1 (stereo unspecified)	-3.9	0.5	2.7	-0.3	25.0*!
CCN(Cc1ccccc1)S(=O)(=O)c1ccc(C(=O)N(CCCN(C)C)c2nc3cc4c(cc3s2)OCO4)cc1	-0.3	-0.8	-18.2	i	34.7
O=C(CSc1cccc2cccnc12)N/N=C/c1cccc(O)c1	-1.3	-4.4	-15.5	-0.3	+
O=C(NCCOc1ccc(-c2ccccn2)nn1)[C@H]1CC(=O)N(c2cccc(Br)c2)C1	.	.	.	.	100.0*
COc1ccc(NCc2ccc3c(c2)OCO3)cc1Cl	-31.4	0.7	0.7	i	28.0
Cc1ccc2c(nc3sc(=Cc4cccs4)c(=O)n32)c1C	.	.	.	.	-3.2
CCOC(=O)c1c(C)[nH]c(N=Nc2ccc(C)cc2C)c1C	-58.2	-1.2	-9.5	-1.3	-5.0
Cc1ccc(C)c(C(=O)CSc2cccc3cccnc23)c1	.	.	.	.	107.5*
O=[N+]([O-])c1ccccc1N1CCN(c2ccc([N+](=O)[O-])c3cccnc23)CC1	.	.	.	.	75.4*
Cc1cc(C)n(CC(=O)NN=Cc2ccc3c(c2)OCO3)n1	.	.	.	.	-7.6
O=C(Oc1ccnc2cc(Cl)ccc12)N1CCCC1	.	.	.	.	-20.0
CCCCCCCCN1C(=O)[C@@H](CC(=O)N2CCOCC2)C[C@@]2(C(=O)OC)C1=C[C@H](C(C)C)O[C@@H]2C1CC1	.	.	22.1	.	.
Cc1ccccc1NC(=S)NN=C1CC(C)(C)Oc2ccc(O)cc21	.	.	.	.	47.3*
Cc1cc(NC(=O)C(=O)NCCCn2ccnc2)ccc1N1CCCC1=O	.	.	.	.	4.0
Cc1cc(N2CCCCC2)nc(CNS(=O)(=O)c2ccc(-c3csc(C)n3)s2)n1	.	.	.	.	-7.0
COc1cc(C(=O)NCc2ccccn2)on1	.	.	.	.	-8.0
CCOc1cccc2sc(N(CCCn3ccnc3)C(=O)c3ccc(Cl)s3)nc12	.	.	.	.	50.0*
